Hits are enriched below; roughly 9% of the tested compounds scored in any of these assays.
KinaseGlo FLuc – Kinase-Glo luciferase inhibition (counter-screen); Kinase-Glo luciferase, ATP luminescence, 8 min; Potency, µM (titrated, usually from 38.3 µM), without a hit: at the highest dose activity change, negative = inhibition, most hits filed as inhibitors; Q27757; 0.28% of 200,000 active; AID 1379; active = well fitted curve in the direction sought with a large enough effect; inconclusive = small, poorly fitted or top-dose-only effect, or another doubt; inactive = no such curve, though single readings can be large; an effect the other way counts as inactive or inconclusive; note: nearly all actives have a fitted effect of over 60% in size
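Compounds were added to a substrate mix at pH 7.2 (50 mM imidazole, 10 uM ATP, within the enzyme's linear range), followed by Kinase-Glo detection reagent; luminescence was measured after 8 minutes at ambient temperature.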
ALDH1A1 block – blocks purified human ALDH1A1 activity; Potency, µM (series often up to 75.3 µM), without a hit: top-dose activity, negative = inhibition, most hits filed as inhibitors; 7.3% of 220,000 active; AID 1030; P00352; Purified ALDH1A1, NADH fluorescence, propionaldehyde substrate;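 note: plate controls were no enzyme wells and a reference inhibitor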
Target sequence (P00352 whole entry, looked up): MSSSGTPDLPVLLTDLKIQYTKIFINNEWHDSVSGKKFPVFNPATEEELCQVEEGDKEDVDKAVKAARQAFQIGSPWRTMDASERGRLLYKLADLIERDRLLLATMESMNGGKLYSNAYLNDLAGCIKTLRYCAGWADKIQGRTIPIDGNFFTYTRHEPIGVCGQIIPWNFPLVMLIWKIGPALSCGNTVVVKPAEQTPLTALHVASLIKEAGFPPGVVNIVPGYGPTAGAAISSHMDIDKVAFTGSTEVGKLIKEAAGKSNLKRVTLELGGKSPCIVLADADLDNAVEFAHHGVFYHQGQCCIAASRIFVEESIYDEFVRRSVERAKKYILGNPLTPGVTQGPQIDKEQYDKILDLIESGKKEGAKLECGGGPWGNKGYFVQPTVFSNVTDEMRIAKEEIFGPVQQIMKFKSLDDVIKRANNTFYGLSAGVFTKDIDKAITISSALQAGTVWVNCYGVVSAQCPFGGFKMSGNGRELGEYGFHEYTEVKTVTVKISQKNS
HPGD block – blocks human HPGD enzyme activity | purified HPGD, NADH fluorescence kinetic, PGE2 substrate | 4.3% of 150,000 active | Potency, µM, without a hit: at the top dose activity change, negative = inhibition, usual class: inhibitors
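NADH formation kinetics: reaction with 30 uM PGE2 and 1 mM NAD+ (final), 20 nM enzyme, Tris-HCl pH 8 with Tween 20, after 15 min compound preincubation at room temperature. Fluorescence change, last versus first of five reads.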
IMPase Li cell – cell-permeable IMPase inhibitors with lithium potentiation | AID 1457 | Potency, µM (doses to about 59.4 µM), for inactives: at the highest dose activity, negative = IMPase inhibition, most hits filed as inhibitors | 0.35% of 210,000 active | CHO-M1 cells, IP1 TR-FRET (IP-One), carbachol + lithium; active = well fitted curve in the direction sought with a large enough effect; inconclusive = small, poorly fitted or top-dose-only effect, or another doubt; inactive = no such curve, though single readings can be large; an effect the other way counts as inactive or inconclusive;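 note: IP1 builds up when IMPase is blocked and the TR-FRET signal falls; plate controls were basal vehicle for no effect and high inhibitor control for full effect; nearly all actives have a fitted effect of over 50% in size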
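CHO-M1, 2000 cells/well, 16–30 h culture; cpd + low Li+, 30 min 37C; lysis with d2-IP1/Eu-anti-IP1 Ab, 10 min RT; TR-FRET 665/620 ratio and 620 channel; AC50 via Hill.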
Lamin A splicing – modulators of lamin A splicing; HeLa LMNA splicing GFP/RFP minigene ratio, 48 h; Potency, µM (highest dose often 46.1 µM), for the others: at the highest dose ratio change, negative = inhibition, hits mostly inhibitors; 0.01% of 200,000 active; active = well fitted inhibition curve with a large enough effect in the signal ratio, with a control signal flat, not every such curve was filed as active; inconclusive = small, poorly fitted or top-dose-only effect, or effect the other way, or a change in a side signal; the % refers to the signal ratio
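S3 HeLa stable clones carrying a lamin A-EGFP splicing minigene plus DsRed2 were seeded at 600 cells/well in Opti-MEM with 2% FBS, pin-dosed and incubated 48 h at 37°C. Acumen cytometry (488 nm) gave the GFP/RFP total-intensity ratio.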
Starred values were filed as active, the others as inactive; ? = inconclusive; nt = no result shown; [ ] = remark or other dose. Unless noted, calls come from the whole dose curve; as a rule, active = well fitted inhibition curve with a large enough effect (not every such curve was filed as active); inconclusive = small, poorly fitted or top-dose-only effect, or another doubt; inactive = no such curve, though single readings can be large or run the other way. Unless noted, % is set by controls: 0 for no effect and ±100 for the full control effect; potency is the fitted concentration of half-maximal effect.

SMILES	KinaseGlo FLuc	ALDH1A1 block	HPGD block	IMPase Li cell	Lamin A splicing
COc1ccccc1Cn1nnc2c(=O)[nH]c(C3CCN(C(=O)c4ccccc4Cl)CC3)nc21	4%	?	14µM*	-11%[38.3 µM]	19%
c1ccc(CN=C2NN=C(c3ccccc3)CS2)cc1	-5%	22µM*	nt	20%	1%[46 µM]
CCCn1c2c(c(O)c(C(=O)NCCCN(CC)CC)c1=O)CCCC2	3%	28µM*	-13%	9%	-19%
Cc1ccc(Cc2nc3ccccc3nc2SCC(=O)NCc2ccccc2Cl)cc1	nt	nt	nt	nt	-10%[46 µM]
COC(=O)[C@@]1(Cc2ccc(F)cc2)[C@H]2c3cc(C(=O)N4CCCC4)n(Cc4ccc(C)o4)c3C[C@H]2CN1C(=O)c1ccccc1	-4%	-2%	22µM*	8%	nt
COc1ccc2c(c1)C(=O)[C@@H](OC(=O)NCCc1ccc(OC)c(OC)c1)[C@H](c1ccc(OC)c(Br)c1)O2	1%	-5%	-13%	4%	nt
CCOC(=O)Cn1c(=S)[nH]c2c(oc3ccc(Cl)cc32)c1=O	17%	?	1%	8.9µM*	4%
COc1ccc(CCN=Cc2ccccc2O)cc1OC	nt	5%	nt	nt	?
CCC(=O)N1CCc2cc(S(=O)(=O)NCCC(=O)N3CCc4ccccc4C3)ccc21	2%	18µM*	-1%	-20%[38.3 µM]	?
COC(=O)CNC(=O)COC(=O)c1cc(SC)ccc1Cl	6%	-4%	nt	3%	11%[46 µM]
Cc1c(N=Nc2c(-c3ccc([N+](=O)[O-])cc3)[nH]n(C(N)=S)c2=O)cccc1[N+](=O)[O-]	-2%	22µM*	nt	13%	nt
Cn1c(C(=O)N2CCCC(C(=O)NCCCc3ccccc3)C2)cc2sccc21 (centres undefined)	5%	14µM*	-12%	37%[38.3 µM]	?
CS(=O)(=O)Nc1ccc(S(=O)(=O)N2CCCC2)cc1	-1%	?	nt	4%	17%[46 µM]
Cc1ccsc1/C=N/n1c(COc2ccccc2)n[nH]c1=S	3%	20µM*	14µM*	0%	?
O=c1cc(-c2ccccc2)oc2cc(O)c(O)cc12	-13%	2%	18µM*	1%	nt
Cc1ccc(Nc2cc(C)nc3ncnn23)c(Cl)c1	-2%	5%	-7%	1%	-12%
O=C1NC(=S)N/C1=C/c1cc([N+](=O)[O-])ccc1N1CCOCC1	0%	25µM*	nt	4%	-23%[46 µM]
Cc1cc(C)nc(NS(=O)(=O)c2ccc(NC(=S)NC(=O)C3CCCC3)cc2)n1	-1%	-15%	-7%	15%[38.3 µM]	-2%
O=C(CSc1nc2ncc(Br)cc2[nH]1)c1ccc([N+](=O)[O-])cc1	0%	?	8.9µM*	1%	-3%
S=C(Nc1ccc2nsnc2c1)N1CCCC1	-28%	25µM*	nt	4%	-21%[46 µM]
COc1ccc(-n2c(=S)[nH]c3cc(C(=O)NCCCN4CCCC4=O)ccc3c2=O)cc1OC	2%	2.5µM*	-6%	-10%[38.3 µM]	3%
Cc1cccc(-n2ncc3c(N4CCC(C)CC4)ncnc32)c1	11%	14µM*	28µM*	13%[38.3 µM]	-11%
COc1cc(OC)cc(C(=O)NCC(=O)OCC(=O)Nc2ncc(Cl)cc2Cl)c1	-1%	25µM*	nt	7%	-1%[9.22 µM]
Cn1cc2cc(NC(N)=S)ccc2n1	1%	3%	nt	18%	nt
COc1cccc(C(=O)Nc2ccc(-n3nncc3C(C)(C)C)cc2)c1	-2%	-8%	nt	-9%	nt
SMILES	KinaseGlo FLuc	ALDH1A1 block	HPGD block	IMPase Li cell	Lamin A splicing
CCOc1ccc(C(=O)Nc2nc(C)c(C(=O)OC)s2)cc1	nt	3%	nt	nt	nt
O=C(c1csnn1)N1CCC2(CC1)CN(c1ccccn1)C2	-6%	?	?	6%	nt
C#CCOCCOCCOCCNc1nc(N2CCN(C(=O)Cn3cc(CCCN=C(N)N)nn3)CC2)nc(N2CCN(C(=O)Cn3cc(CCCN=C(N)N)nn3)CC2)n1	3%	?	-8%	0%	4%
O=C1c2cccnc2C(Nc2ccccc2Br)N1Cc1ccco1 (centres undefined)	-7%	25µM*	nt	13%	nt
CCOc1cc(C2NC(=O)NC(O)(C(F)(F)F)C2C(=O)c2ccccc2)ccc1OC (centres undefined)	2%	?	3%	15%[38.3 µM]	14%
CC(=O)N1CCC2(CC1)CC(=O)c1cc(OCC(=O)N3CCOCC3)ccc1O2	2%	?	nt	-5%	nt
c1ccc(CCc2nn3c(-c4ccncc4)nnc3s2)cc1	-1%	10µM*	5µM*	10%[38.3 µM]	-4%
O=[n+]1c2c(n([O-])c3cc(F)c(N4CCCC4)cc31)CCCC2	-10%	20µM*	-12%	-7%[38.3 µM]	4%
S=c1[nH]nc(-c2ccc(Br)cc2)n1Cc1ccco1	3%	?	25µM*	33%[38.3 µM]	-1%
CCCCNC(=O)CNC(=S)N(Cc1ccc(C)cc1)Cc1ccco1	6%	32µM*	nt	-15%	nt
Cc1nnc(SCc2cccc([N+](=O)[O-])c2)o1	4%	2%	nt	13%	-4%[46 µM]

From PubChem BioAssay
